The values that follow come from PubChem BioAssay.

In assay [1] the test system is Aerobactin synthetase IucA (Klebsiella pneumoniae). The experiment in a line: IucA aerobactin synthetase inhibitors, biochemical, Tocris library, absorbance (AID 1345561).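 Note: 100% = enzyme without compound and 0% = no enzyme.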 To be noted: purified IucA enzyme assay, absorbance (OD) read-out; stronger effect = lower value;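 tested at 8 µM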.
Assay [2] can be described thus: sensitizers of A549 cells to miR-34 induction, primary screen, imaging, A549 dox-inducible miR-34, nuclei and caspase counts (AID 1347080;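 active = compounds whose cell count with miR-34 switched on is under 0.7 times the count with it off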). To be noted: A549 miR-34 inducible, Hoechst nuclei count, 48 h.
The nature of assay [3]: viability rescue of complex I mutant cybrids, primary screen, cell-based, galactose medium, ATP luminescence (AID 1645843;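 active = z-score of at least 1.8 in each of two replicates, scored against plate mean and spread of sample wells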;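 note: positive z means more ATP and so rescue of galactose-driven cybrid death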). The conditions noted are these: complex I mutant cybrid cells, 72 h, stronger effect = higher value.
Assay [4] in a line: liver-stage malaria parasite growth inhibition, primary screen, cell-based, HepG2, luciferase luminescence, HepG2 viability (AID 624349; in the data active = parasite load remaining mostly below about 12%, no sharp cut-off; inactive = mostly above about 10%;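 note: 100% = mean of DMSO negative control wells on the same plate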). To be noted: P. berghei liver stage in HepG2, luciferase luminescence, concentration not given here; parasite load remaining: stronger effect = lower value; viability: measured here: HepG2 viability without parasites.
Assay [5] is described as follows: LFS_MB_P medulloblastoma growth inhibition, cell-based, chromothripsis tumors, cisplatin or BGB combos (AID 1671449; in the data active = inhibition above about 80%;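 note: cells exposed for 96 hours; 0% = vehicle DMSO and 100% = killing by high DMSO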). The conditions noted are these: LFS_MB_P medulloblastoma cells.
A short description of assay [6]: HDN33 neuroblastoma growth inhibition, cell-based, chromothripsis tumors, cisplatin or BGB combos (AID 1671450; in the data active = inhibition above about 80%;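 note: cells exposed to compound for four days; 0% = vehicle DMSO and 100% = cell killing by high DMSO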). To be noted: HDN33 neuroblastoma cells, stronger effect = higher value.
A short description of assay [7]: ICB984 medulloblastoma cell growth inhibition, synergistic combos for chromothripsis tumors, cisplatin or BGB combos (AID 1671451).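 Note: cells exposed for 96 hours before readout; 0% = vehicle DMSO and 100% = killing by high DMSO.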 The conditions noted are these: ICB984 medulloblastoma cells, drug combinations, stronger effect = higher value.
A short description of assay [8]: HTB85 osteosarcoma cell growth inhibition, synergistic combos for chromothripsis tumors, BGB or cisplatin IC20 combos (AID 1671453; in the data active = inhibition above about 80%;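 note: cells exposed for 96 hours before readout; 0% = vehicle DMSO and 100% = high DMSO killing control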). To be noted: HTB85 osteosarcoma cells, drug combinations, stronger effect = higher value.
[9] abbreviates: stronger effect = lower value, cell number ratio, induced over uninduced.
The mark [10] stands for this setting: measured here: relative caspase fold change +Dox/-Dox.
The mark [11] stands for this setting: measured here: total cells with miR-34 induction, stronger effect = lower value.
Setting [12] is: measured here: total cells without miR-34 induction.
Where [13] appears, read: at 0.5 µM, stronger effect = higher value.
[14] abbreviates: measured here: combination with BGB IC20, at 0.005 µM.
[15] abbreviates: measured here: combination with BGB IC40, at 0.005 µM.
[16] abbreviates: measured here: combination with BGB IC40, at 0.05 µM.
[17] abbreviates: measured here: combination with cisplatin, at 0.5 µM, stronger effect = higher value.
[18] abbreviates: measured here: combination with cisplatin, at 5 µM, stronger effect = higher value.
The mark [19] stands for this setting: measured here: with BGB IC20 combination, at 0.5 µM.
[20] abbreviates: measured here: with cisplatin IC20 combination, at 0.5 µM.
Where [21] appears, read: measured here: 5 uM single agent, at 5 µM.
Where [22] appears, read: measured here: with BGB IC20, at 0.5 µM.
Where [23] appears, read: measured here: with BGB IC20, at 5 µM.
[24] abbreviates: measured here: with cisplatin IC20, at 0.5 µM.
Setting [25] is: measured here: with cisplatin IC20, at 5 µM.

Values joined by “and” are separate entries in the source; they are usually repeats but may differ in a detail not shown here. Equal entries are not always repeated. Active and inactive are the calls of the source. Unless noted, the rule behind the calls is not given here.

Turning to `NS(=O)(=O)c1cccc2c1c([N+](=O)[O-])cc1nc(O)c(O)nc12`, the remaining activity in assay [1] is 120% (inactive). Besides, the fold change was 1.03 (inactive) and 0.923 (inactive) in assay [2] (setting [9]); 1.03 and 0.947 in assay [2] (setting [10]). The cell count in assay [2] (setting [11]) was 11000 and 9080; in assay [2] (setting [12]) it was 10700 and 9830. Also, the z-score in assay [3] was 0.68 (inactive) and 0.65 (inactive).

As to `CC[C@H](CO)Nc1nc(NCc2ccc(-c3ccccn3)cc2)c2ncn(C(C)C)c2n1`, the parasite load remaining in assay [4] was 135% (inactive). In addition, the viability in assay [4] is 85.7%. Moreover, the remaining activity in assay [1] is 108% (inactive). For the same compound, the fold change is 1.16 (inactive) in assay [2] (setting [9]) and 0.699 in assay [2] (setting [10]). Besides, the cell count amounted to 1900 in assay [2] (setting [11]) and 1650 in assay [2] (setting [12]). Further, the z-score in assay [3] was -0.89 (inactive).

As to `COc1cc(C=O)c([N+](=O)[O-])cc1OC`, the remaining activity in assay [1] was 102% (inactive). Further, the fold change in assay [2] (setting [9]) was 0.928 (inactive); in assay [2] (setting [10]), 1.17. Moreover, the cell count in assay [2] (setting [11]) is 8790; in assay [2] (setting [12]) it was 9460. Moreover, the z-score in assay [3] was -0.05 (inactive). Moreover, the inhibition was -16.6% (inactive) in assay [5] (setting [13]); 9.48% in assay [5] (setting [14]); -5.33% in assay [5] (setting [15]); 7.41% in assay [5] (setting [16]); -18.5% in assay [5] (setting [17]); 3.4% in assay [5] (setting [18]). For the same compound, the inhibition is -38.7% in assay [6] (BGB combo, at 5 µM); -19.7% (inactive) in assay [6] (at 0.5 µM); -6.74% in assay [6] (cisplatin combo, at 5 µM); -8.97% in assay [6] (setting [19]); -29.9% in assay [6] (setting [20]); 0.626% in assay [6] (single agent, at 5 µM). Also, the inhibition in assay [7] (BGB IC20 combo, at 0.005 µM) is -9.07%; in assay [7] (BGB IC40 combo, at 0.005 µM) it was -48.2%; in assay [7] (BGB IC40 combo, at 0.05 µM) it was -39.8%; in assay [7] (at 0.5 µM), -35.2% (inactive); in assay [7] (cisplatin combo, at 0.05 µM), -45.3%; in assay [7] (cisplatin combo, at 0.5 µM) it was -48.6%. Moreover, the inhibition in assay [7] (cisplatin combo, at 5 µM) was -19.2%; in assay [7] (setting [21]), -4.36%; in assay [8] (at 0.5 µM), -19.8% (inactive); in assay [8] (setting [22]), -22.3%; in assay [8] (setting [23]), -12.5%; in assay [8] (setting [24]), -24.3%. Also, the inhibition was -32.4% in assay [8] (setting [25]) and -9.78% in assay [8] (single agent, at 5 µM).

For `O=c1cc(N2CCOCC2)oc2c1ccc1ccccc12`, the parasite load remaining in assay [4] is 36.5% (inactive). In addition, the viability in assay [4] was found to be 108%. For the same compound, the remaining activity in assay [1] is 119% (inactive). Moreover, the fold change in assay [2] (setting [9]) is 1.08 (inactive); in assay [2] (setting [10]), 1.44. Moreover, the cell count worked out at 6910 in assay [2] (setting [11]) and 6380 in assay [2] (setting [12]). Also, the z-score in assay [3] was 1.36 (inactive). Besides, the inhibition in assay [5] (setting [13]) was -16% (inactive); in assay [5] (setting [14]), -21.9%; in assay [5] (setting [15]) it was 39.3%; in assay [5] (setting [16]) it was -14.5%; in assay [5] (setting [17]) it was -18.2%; in assay [5] (setting [18]), 6.61%. Also, the inhibition in assay [6] (BGB combo, at 5 µM) was -27.9%; in assay [6] (at 0.5 µM), 5.72% (inactive); in assay [6] (cisplatin combo, at 5 µM) it was -6.14%; in assay [6] (setting [19]), -2.44%; in assay [6] (setting [20]) it was 15.8%; in assay [6] (single agent, at 5 µM), 4.04%. Also, the inhibition in assay [7] (BGB IC20 combo, at 0.005 µM) is 3.18%; in assay [7] (BGB IC40 combo, at 0.005 µM), -0.874%; in assay [7] (BGB IC40 combo, at 0.05 µM), -4.91%; in assay [7] (at 0.5 µM) it was -11.2% (inactive); in assay [7] (cisplatin combo, at 0.05 µM), -10.2%; in assay [7] (cisplatin combo, at 0.5 µM) it was -14.9%. Further, the inhibition in assay [7] (cisplatin combo, at 5 µM) is -15.9%; in assay [7] (setting [21]), 0.403%; in assay [8] (at 0.5 µM) it was -0.76% (inactive); in assay [8] (setting [22]), 5.35%; in assay [8] (setting [23]) it was 11.2%; in assay [8] (setting [24]) it was -3.29%. For the same compound, the inhibition in assay [8] (setting [25]) stood at 1.5%; in assay [8] (single agent, at 5 µM), 5%.
